Bioassay records as filed in PubChem BioAssay.
Six1-Eya2 inh = qHTS Assay for Inhibitors of the Six1/Eya2 Interaction | Homeobox protein SIX1 (Homo sapiens) + Protein phosphatase EYA2 (Homo sapiens), … | AlphaScreen GST-Six1/His-Eya2 binding, biochemical; stronger effect = lower value | activity change, % (test concentration not listed) | 360,000 tested, 0.56% active; in the data active means activity change below about -65%; inconclusive means mostly about -30% to -63%
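Six1/Eya2 binding was read as AlphaScreen signal after compounds were pinned into GST-Six1 plus His-tagged Eya2 (5X stock 250/500 nM) in pH 8.0 Tris/NaCl/TCEP buffer, beads added, then incubated 1 h, 37 C, dark.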
CtBP-E1A blk = qHTS Assay for Inhibitors of the CtBP/E1A Interaction | activity change, % (test concentration not listed) | 340,000 tested, 0.49% active | AlphaScreen GST-E1A/His-CtBP binding, 1536-well; stronger effect = lower value; in the data active means activity change below about -65%; inconclusive means mostly about -30% to -63%
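Protein mix (5X: 125 nM each GST-E1A, His-CtBP) was incubated with pinned compound 2 h at 37 deg C in dark, in 50 mM Tris pH 8.0 buffer with 300 mM NaCl. Glutathione donor and nickel acceptor beads followed; AlphaScreen signal read after 1 h.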
HP1b binding inh = HTS for Inhibitors of HP1-beta Chromodomain Interactions with Methylated Histone Tails; Chromobox protein homolog 1 (Homo sapiens), P83916; AlphaScreen HP1-beta / biotin-H3K9me3 peptide binding; Potency, µM (highest dose often 114 µM), usual class: inhibitors; 390,000 tested, 0.56% active; further: nearly all actives have a fitted effect of over 70% in size
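HP1-beta protein (50 nM final) preincubated 30 min at room temperature with biotinylated H3(1-18)K9me3 peptide (50 nM) in PBS pH 7.4, 0.01% Tween-20, then compound added for 30 min. AlphaScreen streptavidin donor/nickel chelate acceptor beads (10 ug/mL final), 30 min dark, luminescence read.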
G9a block = qHTS Assay for Inhibitors of Histone Lysine Methyltransferase G9a; Histone-lysine N-methyltransferase EHMT2 (Homo sapiens), Q96KQ7; G9a H3K9 monomethylation, AlphaScreen, 2 h; Potency, µM (highest dose often 102 µM), usual class: inhibitors; 350,000 tested, 8.8% active; AID 504332, 2011; further: nearly all actives have a fitted effect of over 75% in size
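Methyltransferase reactions run at room temperature for 2 h (20 nM enzyme, 500 nM biotin-H3K9 peptide, 20 uM SAM) after a 15 min compound preincubation; product detected by AlphaScreen beads and anti-H3K9me1 antibody.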
JMJD2A Tudor = qHTS Assay for Inhibitors of JMJD2A-Tudor Domain; AlphaScreen JMJD2A-Tudor / H3K4me3 peptide binding; 390,000 tested, 4.4% active; Potency, µM (doses to about 114 µM), usual class: inhibitors; Lysine-specific demethylase 4A (Homo sapiens), O75164; further: nearly all actives have a fitted effect of over 50% in size
BAZ2B block = qHTS Assay for Inhibitors of BAZ2B; 360,000 tested, 4.4% active; AlphaScreen BAZ2B-H3K14Ac peptide displacement; Potency, µM (top dose mostly 114 µM), usual class: inhibitors; Bromodomain adjacent to zinc finger domain protein 2B (Homo sapiens), Q9UIF8; further: nearly all actives have a fitted effect of over 60% in size
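Complex of BAZ2B and biotin-H3K14Ac (50 nM apiece) forms over 30 min at RT, then faces library compounds up to 110 uM for another 30 min; AlphaScreen beads added, 20 min dark incubation, luminescence read.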
Numbers stand for hits; n = inactive; u = inconclusive; x = not tested or not shown; ! = not confirmed by another sample; [ ] = remark or other dose. Sampled rows, rich in hits. Any-hit rate of the full collection: about 10%. Unless noted, the call rests on the fitted dose curve; in most records, active means well fitted inhibition curve with a large enough effect; inconclusive means small, poorly fitted or top-dose-only effect; inactive means no such curve, though single readings can be large or run the other way.

SMILES	Six1-Eya2 inh	CtBP-E1A blk	HP1b binding inh	G9a block	JMJD2A Tudor	BAZ2B block
Cc1cc(NC(=O)CSc2cn(C)c3ccccc23)no1	n	n	n	25µM	n	n
Fc1ccccc1Cn1nnc2c(-n3ccnc3)ncnc21	n	n	n	n	56µM	n
COc1cc2c(cc1OC)C(c1ccccc1)N(C(=O)CCl)CC2 (stereo unspecified)	n	n	n	n	n	n
Cc1cc(C)n2c(Nc3ccc(C(C)C)cc3)c(-c3ccsc3)nc2n1	x	x	n	n	u	n
O=[N+]([O-])c1ccc(Sc2nnnn2-c2ccccc2)c(Cl)c1	n	n	u	50µM	u	u
COc1ccc(OC(C)C(=O)NC2CCCCCCC2)cc1 (stereo unspecified)	n	n	n	x	n	x
COc1cccc(-c2noc(-c3cc(C(C)C)[nH]n3)n2)c1OC	x	x	n	n	n	n
O=[N+]([O-])c1ccccc1S(=O)(=O)Oc1ccc(C(=S)N2CCOCC2)cc1	n	n	u	28µM	u	n
O=C(CNc1cccc(Cl)c1)NNC(=S)NCc1ccccc1	n	n	n	u	n	n
COC(=O)c1cc(-c2ccccc2)sc1NC(=O)CN1C(=O)c2ccccc2C1=O	n	n	u	10µM	u	n
COCc1n[nH]c(=S)n1-c1cccc2ccccc12	n	n	n	16µM	20µM	n
C=Cc1ccc(Cn2c(C(=O)O)c(CNCCc3ccccc3)c3ccc(C)cc32)cc1	x	x	n	n	n	n
O=C(c1ccc(F)cc1F)N1CCC(c2nc(-c3ccc(S(=O)(=O)N4CCCC4)cc3)no2)CC1	x	x	n	n	n	n
Cc1c(Cl)cccc1NC(=S)Nn1cnnc1	n	n	n	8.9µM	n	u
COc1cc2[nH]c(=O)n(C3CCCCC3)c(=O)c2cc1OC	n	n	n	n[12.7 µM]	n	n
COc1ccc(CCNC(=O)Cc2ccc(NC(=O)N3CCSc4ncccc43)cc2)cc1OC	x	x	n	n	n	n
O=C(CCCN1C(=O)/C(=C/c2cccs2)SC1=S)NNC(=O)c1ccncc1	n	n	n	n	n	u
COc1cccc(CNC(=O)CSc2cc(C)[nH]c(=O)n2)c1	x	x	n	n	n	n
O=C(CC1SC(=Nc2ccccc2)N(CCO)C1=O)Nc1ccccc1 (stereo unspecified)	n	n	n	x	n	n
Cc1cccc(OCCOCCN2CCNCC2)c1C	n	n	n	n	n	n
COc1cccc(-n2c(N)c(C#N)c3ccc([N+](=O)[O-])cc3c2=O)c1	x	x	x	n	x	n
Cc1ccc(OCCCCN(C)Cc2ccccc2)c(Br)c1	n	n	u	11µM	u	n
CCOC(=O)c1c(C)oc2ncnc(N3CCN(c4ccccc4OC)CC3)c12	x	x	n	u	n	n
COc1ccc(Cc2n[nH]c(=S)n2N)cc1OC	n	n	u	3.2µM	7.9µM	u
C/C=C(\C)C(=O)NCCN1C2=NC[C@H](C)N2C[C@@H]1Cc1ccc(OC)cc1	n	n	n	x	n	n
O=C(Nc1ccc2ncccc2c1)c1ccccc1	n	n	n	x	22.4µM	n
O=C(NC(=S)NCc1ccccc1)c1ccccc1	n	n	n	45µM	n	n
O=C(CSc1nnc(-c2ccc(Cl)cc2)n1Cc1ccco1)Nc1ccc2c(c1)OCCO2	n	n	n	44.7µM	n	n
COc1cc(/C=N/NC(=O)c2cccc(S(=O)(=O)N3CCOCC3)c2)cc(OC)c1O	n	n	n	40µM	n	n
O=C1c2ccccc2C(=O)N1CCN1CCCCC1	n	n	n	n	n	n
